Measurements reported in the supplement of paper PMC5919970.
Whole data set: some 2,000 compounds, median “fractional viability relative to vehicle” near 0.92, cut for the lowest 2% near 0.11. The list comes from a sample in which the lowest values are over-represented; it also holds similar structures and randomly drawn compounds.

Test system: TYKNU
Experiment: fractional viability relative to vehicle; TYKNU is a high-grade serous ovarian cancer line; higher = less growth inhibition
Conditions: 72 h, genotype: OPA1 knockout (sgOPA1 #2)
Outline: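 TYKNU control cells or lentiCRISPRv2 knockout derivatives were plated at 500 cells per well in duplicate into drug-stamped 384-well plates holding a ~2100-compound library at 2 or 10 μM. Culture was in RPMI 1640 with 10% FBS at 37 °C in 5% CO2, with 72 h of drug treatment. Viability was measured by Cell Titer Glo luminescence, and the averaged duplicate treatment wells were normalised to duplicate control wells at the same plate position.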

Row | SMILES | fractional viability (2uM) | fractional viability (10uM)
1 | CNC(=O)c1cc(Oc2ccc3nc(N[C@@H]4CCCC[C@H]4O)sc3c2)ccn1 | 0.831 | 0.74
2 | COc1cc2nc(N3CCCC3)nc(NCCCCCN3CCCC3)c2cc1OC | 0.679 | 0.0949
3 | COc1ccc(CCNCc2ccc(OCc3ccc(Cl)nc3)c(OC)c2)cc1OC | 1.04 | 0.914
4 | COc1ccc2c(c1)CCC1C2CCC2(C)C(NCCCCCCN3C(=O)C=CC3=O)CCC12 (stereo unspecified) | 0.747 | 0.738
5 | CCCCCCCc1ccc(CCc2cccc(O)c2C(=O)O)cc1 | 0.96 | 0.73
6 | Nc1cccc2c1C(=O)N(C1CCC(=O)NC1=O)C2=O (stereo unspecified) [Pomalidomide] | 1.18 | 1.05
7 | CCO[C@@H]1OC(=O)C[C@@H]1NC(=O)[C@@H]1CCCN1C(=O)[C@@H](NC(=O)c1ccc(N)c(Cl)c1)C(C)(C)C | 0.969 | 0.919
8 | NC(=O)c1cccc2[nH]c(-c3ccc(C4CCCN4)cc3F)nc12 (stereo unspecified) | 0.735 | 0.788
9 | O=C1[C@H](Cc2ccc(O)cc2)N2C(=O)CCN(C(=O)NCc3ccccc3)[C@H]2CN1Cc1cccc2ccccc12 | 0.962 | 0.449
10 | C=CCc1ccc(O)c(-c2ccc(O)c(CC=C)c2)c1 [Honokiol] | 0.957 | 1.01
11 | Cc1nc(C#Cc2ccnc(Cl)c2)c(C)n1-c1ccc(OC(F)(F)F)cc1 | 1.08 | 0.815
12 | COc1cc2ncnc(Nc3ccc(O)c(Br)c3)c2cc1OC | 1.37 | 1.19
13 | CC(C)(Cc1ccc2ccccc2c1)NC[C@@H](O)COc1cccc(Cl)c1C#N | 1.06 | 0.0653
14 | O=C(Nc1cccc(Cl)c1)c1ccccn1 | 1.19 | 1.02
15 | CC[C@@H]([C@H](C)O)n1ncn(-c2ccc(N3CCN(c4ccc(OC[C@@H]5CO[C@@](Cn6cncn6)(c6ccc(F)cc6F)C5)cc4)CC3)cc2)c1=O [Posaconazole] | 1.18 | 0.872
16 | C=CC(=O)Nc1cc(Nc2nccc(-c3cn(C)c4ccccc34)n2)c(OC)cc1N(C)CCN(C)C | 0.766 | 0.0725
17 | Cc1ccccc1CN1C2=NCCN2C(=O)C2=C1CCN(Cc1ccccc1)C2 [TIC10 Analogue] | 0.878 | 0.768
18 | Clc1ccc(C2(c3ccc(-c4cn[nH]c4)cc3)CCNCC2)cc1 | 1.03 | 0.554
